Data on 36 compounds can be found in PubChem BioAssay (EPA / NIEHS).

Results filed as inconclusive are left out. Calls of active or inactive are those of the source. Rule for the calls: active = hit-call score of the fitted dose curve at least 0.9, where 1 is the maximum; inconclusive = response in the unintended direction; inactive = score below 0.9.

Hepatocyte nuclear factor 4-alpha (Homo sapiens), sequence (P41235 whole entry, looked up, the tested form may be a part): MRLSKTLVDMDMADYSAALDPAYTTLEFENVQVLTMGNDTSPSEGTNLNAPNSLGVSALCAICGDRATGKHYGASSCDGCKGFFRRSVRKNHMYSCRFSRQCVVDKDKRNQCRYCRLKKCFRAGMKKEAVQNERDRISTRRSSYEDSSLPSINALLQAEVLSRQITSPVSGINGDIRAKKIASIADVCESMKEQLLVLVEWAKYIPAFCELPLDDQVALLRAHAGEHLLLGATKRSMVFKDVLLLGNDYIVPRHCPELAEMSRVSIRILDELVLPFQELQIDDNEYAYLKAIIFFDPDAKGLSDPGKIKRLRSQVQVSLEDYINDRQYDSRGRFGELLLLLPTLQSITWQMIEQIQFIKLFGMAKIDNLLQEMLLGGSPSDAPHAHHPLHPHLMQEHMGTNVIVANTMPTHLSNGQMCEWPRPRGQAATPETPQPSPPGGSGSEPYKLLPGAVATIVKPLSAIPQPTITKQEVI

In the first assay the target is Hepatocyte nuclear factor 4-alpha (Homo sapiens) (UniProt P41235). The assay can be described thus: ATG_HNF4a_TRANS: Attagene TRANS-FACTORIAL HepG2 Assay for human Hepatocyte Nuclear Factor 4 alpha (HNF4a) (AID 2282982). The settings on record: HepG2 HNF4a transactivation reporter, mRNA readout. The essentials:
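Activity of an exogenous HNF4a–Gal4 fusion scored as induced GAL4-UAS reporter transcripts after 24 h chemical exposure of transfected human HepG2 cells. Read-out via RT-PCR with 6-FAM labelling and capillary electrophoresis; rise over DMSO baseline.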
`NC(=O)C(F)(F)C(F)(F)C(F)(F)C(F)(F)C(N)=O`: the call was inactive.

On to `CC(C)OC(=O)COc1ccc(Cl)cc1Cl`, for which the compound was classed as inactive.

Turning to `CN(N=O)C(=O)N[C@@H]1[C@@H](O)[C@H](O)[C@@H](CO)O[C@@H]1O`, the compound was called inactive.

As for `CCn1c2ccccc2c2ccccc21`, the outcome was inactive.

`O=C=NCc1cccc(CN=C=O)c1`: the call was inactive.

With `CC(C)(C)c1cc(CCC(=O)OCC(COC(=O)CCc2cc(C(C)(C)C)c(O)c(C(C)(C)C)c2)(COC(=O)CCc2cc(C(C)(C)C)c(O)c(C(C)(C)C)c2)COC(=O)CCc2cc(C(C)(C)C)c(O)c(C(C)(C)C)c2)cc(C(C)(C)C)c1O`, the outcome was inactive.

For `O=C1OC(=O)c2ccc3c4c(ccc1c24)C(=O)OC3=O`, the compound was called inactive.

In the case of `OCCCCC(F)(F)C(F)(F)C(F)(F)C(F)(F)F`, the compound was called inactive.

In the case of `N#CCCOCCC#N`, the outcome was inactive.

In the case of `O=C(O)C(F)(F)C(F)(F)C(F)(F)C(=O)O`, the call was inactive.

In the case of `CC(O)C#CC(C)O` (configuration not stated), the AC50 (in general, the midpoint of the concentration-response curve, whichever way the signal moves) is 151 µM (active).

On to `O=C1C=CC(=O)N1c1ccccc1`, for which the result was inactive.

For the compound `Cc1ccc(S(=O)(=O)C(I)I)cc1`, the outcome was inactive.

Consider `NC(O)(C(F)(F)F)C(F)(F)F`, for which the compound was called inactive.

For `CCCCOC(=O)[C@H](C)O`, the compound was classed as inactive.

In the case of `CC1=CCC(=O)O1`, the call was inactive.

Consider `O=C1c2c(O)ccc(Nc3ccc(CCO)cc3)c2C(=O)c2c([N+](=O)[O-])ccc(O)c21`, for which the outcome was inactive.

On to `CCN(CC)c1ccc(C=O)cc1`, for which the call was inactive.

For the compound `CC(C)(C)C(=O)C1C(=O)c2ccccc2C1=O`, the outcome was inactive.

As to `Brc1ccccn1`, the compound was classed as inactive.

For `COCCC(=O)OC`, the compound was called inactive.

Test system in a further assay: not listed separately
Kind of assay: ATG_M_06_TRANS: Attagene TRANS-FACTORIAL HepG2 Assay for M06 Transcription Factor (Internal Marker) (AID 2282983).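 Note: reporter transcript level by RT-PCR then capillary electrophoresis fluorescence.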 As to conditions: HepG2 Attagene TRANS M06 internal marker reporter. In outline: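 mRNA levels of a reporter transcript, quantified as FAM fluorescence on capillary electrophoresis, served as readout. HepG2 cells expressing exogenous GAL4-chimera reporter constructs were exposed for 24 h. Gain of signal over DMSO was evaluated.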
Take `NC(=O)C(F)(F)C(F)(F)C(F)(F)C(F)(F)C(N)=O`: the compound was called inactive.

On to `CCN(CCO)S(=O)(=O)C(F)(F)C(F)(F)C(F)(F)C(F)(F)C(F)(F)C(F)(F)C(F)(F)C(F)(F)F`, for which the result was inactive.

Turning to `CN(N=O)C(=O)N[C@@H]1[C@@H](O)[C@H](O)[C@@H](CO)O[C@@H]1O`, the result was inactive.

Take `CCn1c2ccccc2c2ccccc21`: the compound was called inactive.

Turning to `O=C=NCc1cccc(CN=C=O)c1`, the call was inactive.

For the compound `CC(C)(C)c1cc(CCC(=O)OCC(COC(=O)CCc2cc(C(C)(C)C)c(O)c(C(C)(C)C)c2)(COC(=O)CCc2cc(C(C)(C)C)c(O)c(C(C)(C)C)c2)COC(=O)CCc2cc(C(C)(C)C)c(O)c(C(C)(C)C)c2)cc(C(C)(C)C)c1O`, the result was inactive.

On to `O=C1OC(=O)c2ccc3c4c(ccc1c24)C(=O)OC3=O`, for which the outcome was inactive.

Turning to `OCCCCC(F)(F)C(F)(F)C(F)(F)C(F)(F)F`, the outcome was inactive.

As to `CCCCCCCCCc1ccc(OCCO)cc1`, the result was inactive.

Take `CC(C)Nc1ccc(NC(C)C)c2c1C(=O)c1ccccc1C2=O`: the result was inactive.

In the case of `C#CC(O)CCC` (configuration not stated), the compound was classed as inactive.

Turning to `N#CCCOCCC#N`, the compound was classed as inactive.

Take `O=C(O)C(F)(F)C(F)(F)C(F)(F)C(=O)O`: the call was inactive.

Take `CC(O)C#CC(C)O` (configuration not stated): the compound was called inactive.

Turning to `O=C1C=CC(=O)N1c1ccccc1`, the compound was classed as inactive.

For `Cc1ccc(S(=O)(=O)C(I)I)cc1`, the outcome was inactive.

In the case of `NC(=O)C(F)(F)C(F)(F)C(F)(F)C(F)F`, the compound was called inactive.

In the case of `NC(O)(C(F)(F)F)C(F)(F)F`, the call was inactive.

Turning to `O=C(Cl)C(F)(F)C(F)(F)C(F)(F)C(F)(F)C(F)(F)C(F)(F)C(F)(F)F`, the result was inactive.

Turning to `NCC(F)(F)C(F)(F)C(F)(F)C(F)(F)C(F)(F)C(F)(F)F`, the outcome was inactive.

Take `CC1=CCC(=O)O1`: the outcome was inactive.

As for `CC1=CC2C3C=CC(C3)C2C1C` (configuration not stated), the compound was classed as inactive.

As for `OCC(F)(F)C(F)(F)C(F)(F)CO`, the compound was called inactive.

On to `O=C1c2c(O)ccc(Nc3ccc(CCO)cc3)c2C(=O)c2c([N+](=O)[O-])ccc(O)c21`, for which the call was inactive.

Regarding `O=C(O)C(F)(F)OC(F)(F)C(F)(F)OC(F)(F)C(F)(F)OC(F)(F)F`, the result was inactive.

Consider `N#Cc1ccccc1O`, for which the outcome was inactive.

As to `O=C(c1ccccc1)c1ccc(Cl)cc1`, the result was inactive.

With `CCN(CC)c1ccc(C=O)cc1`, the compound was called inactive.

`CC(C)(C)C(=O)C1C(=O)c2ccccc2C1=O`: the call was inactive.

`O=S(=O)(Cl)C(F)(F)C(F)(F)C(F)(F)C(F)(F)C(F)(F)C(F)(F)C(F)(F)C(F)(F)F`: the outcome was inactive.

Turning to `Brc1ccccn1`, the compound was called inactive.

For `COC(F)(C(F)F)C(F)(F)F` (configuration not stated), the compound was called inactive.

Test system in a further assay: not listed separately
Kind of assay: ATG_M_32_TRANS: Attagene TRANS-FACTORIAL HepG2 Assay for M32 Transcription Factor (Internal Marker) (AID 2282984).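 Note: transcript level of a background control reporter unit measured by RT-PCR and capillary electrophoresis.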 The settings on record: HepG2 Attagene TRANS M32 internal marker reporter. In outline: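 Internal background reporter in transfected HepG2: after 24 h chemical exposure, RNA reverse-transcribed, reporter cDNA amplified, fluorescently labelled and HpaI-cut, then sized by capillary electrophoresis. Gain of signal fitted against DMSO control.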
`CC(C)OC(=O)COc1ccc(Cl)cc1Cl`: the compound was called inactive.

For the compound `CCN(CCO)S(=O)(=O)C(F)(F)C(F)(F)C(F)(F)C(F)(F)C(F)(F)C(F)(F)C(F)(F)C(F)(F)F`, the outcome was inactive.

On to `CN(N=O)C(=O)N[C@@H]1[C@@H](O)[C@H](O)[C@@H](CO)O[C@@H]1O`, for which the compound was classed as inactive.

As to `CCn1c2ccccc2c2ccccc21`, the outcome was inactive.

Turning to `O=C1OC(=O)c2ccc3c4c(ccc1c24)C(=O)OC3=O`, the call was inactive.

On to `OCCCCC(F)(F)C(F)(F)C(F)(F)C(F)(F)F`, for which the compound was classed as inactive.

As to `C#CC(O)CCC` (configuration not stated), the compound was called inactive.

Regarding `N#CCCOCCC#N`, the compound was called inactive.

Regarding `O=C(O)C(F)(F)C(F)(F)C(F)(F)C(=O)O`, the compound was called inactive.

`CC(O)C#CC(C)O` (configuration not stated): the outcome was inactive.

In the case of `O=C1C=CC(=O)N1c1ccccc1`, the outcome was inactive.

As to `Cc1ccc(S(=O)(=O)C(I)I)cc1`, the compound was called inactive.

Consider `NC(=O)C(F)(F)C(F)(F)C(F)(F)C(F)F`, for which the call was inactive.

Take `CCCCOC(=O)[C@H](C)O`: the outcome was inactive.

In the case of `NCC(F)(F)C(F)(F)C(F)(F)C(F)(F)C(F)(F)C(F)(F)F`, the compound was classed as inactive.

Take `O=C(F)C1(F)C(F)(F)C(F)(F)C(F)(F)C(F)(F)C1(F)F`: the result was inactive.

In the case of `CC1=CCC(=O)O1`, the result was inactive.

With `O=C1c2c(O)ccc(Nc3ccc(CCO)cc3)c2C(=O)c2c([N+](=O)[O-])ccc(O)c21`, the result was inactive.

In the case of `O=C(O)C(F)(F)OC(F)(F)C(F)(F)OC(F)(F)C(F)(F)OC(F)(F)F`, the result was inactive.

For `O=C(c1ccccc1)c1ccc(Cl)cc1`, the result was inactive.

Regarding `CC(C)(C)C(=O)C1C(=O)c2ccccc2C1=O`, the call was inactive.

Consider `O=S(=O)(Cl)C(F)(F)C(F)(F)C(F)(F)C(F)(F)C(F)(F)C(F)(F)C(F)(F)C(F)(F)F`, for which the compound was called inactive.

Consider `Brc1ccccn1`, for which the compound was classed as inactive.

In the case of `COCCC(=O)OC`, the compound was called inactive.
